{"source": "PubChem BioAssay (NCATS)", "note": "Results filed as inconclusive are left out. Activity calls are given as the source filed them. The call rests on the fitted dose curve; in most records, active means well fitted activation curve with a large enough effect in the repeat runs; inconclusive means weak or mixed curves; inactive means flat fitted curve, though single readings scatter.", "data": [{"test": "qHTS assay for small molecule agonists of the antioxidant response element (ARE) signaling pathway measured by Nrf2-dependant transcriptional activity (AID 720636); further: % of control where 0% means no effect", "conditions": "ARE-luc HepG2, Nrf2 luciferase reporter, 16 h; series mostly up to 92.4 µM; activation: at the top concentration", "from_the_text": "National Center for Advancing Translational Sciences [NCATS] NIH Chemical Genomics Center [NCGC] U.S. Environmental Protection Agency [EPA] National Institutes of Environmental Health Sciences [NIEHS] National Toxicology Program [NTP] Assay Overview: The antioxidant response element (ARE) signaling pathway plays an important role in the cellular anti-oxidant defense. Exposure to stressors which are exogenous like ionizing radiations, chemicals, U-V light, and endogenous like cell signaling, metabolic processes or inflammation, reactive oxygen species (ROS), can induce oxidative stress in the cells. Oxidative stress has been implicated in the pathogenesis of a variety of diseases ranging from cancer to neurodegeneration. ARE-luc HepG2 cell line (Simmons et al., Current Chemical Genomics, 5:1-12, 2011) has been used for identifying the chemicals that induce oxidative stress. The cell line has an Nrf2-responsive luciferase reporter gene that has been engineered to measure Nrf2-dependant transcriptional activity.\nAssay Protocol Summary: For measuring ARE induction; 2,000 ARE-luc HepG2 cells in 5 uL of assay medium containing 1% dialyzed FBS per well were dispensed into white wall/solid bottom 1536-well plates using a Flying Reagent Dispenser (FRD) (Aurora Discovery). The assay plates were incubated for 6 hr at 37 C to allow cell attachment to the well bottom, followed by the transfer of 23 nL compound or DMSO vehicle by a pin tool (Kalypsys). The plates were incubated for 16 hr at 37 C and 5% CO2, followed by the addition of 5 uL of ONE-GloTM luciferase reagent (Promega) into each well using FRD. After 30 min room temperature incubation, plates were read on a ViewLux plate reader (PerkinElmer).", "values": [{"smiles": "Cc1cc(Cl)ccc1O", "activation": "-0.315% (inactive)"}, {"smiles": "CCOC(=O)CC(SP(=O)(OC)OC)C(=O)OCC", "note": "(stereo not given)", "Potency": "inactive"}, {"smiles": "N#CC(O)c1ccccc1", "note": "(stereo not given)", "activation": "0.332% (inactive)"}, {"smiles": "CN(C)c1ccccc1", "activation": "0.0159% (inactive)"}, {"smiles": "CCCBr", "activation": "0.367% (inactive)"}, {"smiles": "Oc1c(Cl)c(Cl)cc(Cl)c1Cl", "activation": "-1.51% (inactive)"}, {"smiles": "N#CCCC#N", "activation": "-0.554% (inactive)"}, {"smiles": "O=[N+]([O-])c1cc(Cl)c(Cl)cc1Cl", "activation": "1.53% (inactive)"}, {"smiles": "Clc1ccccc1", "activation": "-0.933% (inactive)"}, {"smiles": "ClC(Cl)c1ccccc1", "activation": "-0.67% (inactive)"}, {"smiles": "O=C(O)c1cccc(Cl)c1", "activation": "-0.775% (inactive)"}, {"smiles": "C=CCBr", "activation": "-3.12% (inactive)"}, {"smiles": "CC(=O)CCC(C)=O", "activation": "-2.24% (inactive)"}, {"smiles": "CC(C)OC(=O)Cc1ccccc1", "activation": "-0.398% (inactive)"}, {"smiles": "C=CCOCC1CO1", "note": "(stereo not given)", "activation": "-1.23% (inactive)"}, {"smiles": "OC[P+](CO)(CO)CO", "activation": "0.122% (inactive)"}, {"smiles": "CC(C)(Cl)Cl", "activation": "-0.157% (inactive)"}, {"smiles": "Nc1ccc2ccccc2c1", "activation": "0.589% (inactive)"}, {"smiles": "Nc1cc(Cl)cc(Cl)c1", "activation": "0.148% (inactive)"}, {"smiles": "COC(=O)c1ccccc1N", "activation": "-0.833% (inactive)"}, {"smiles": "Clc1ccc(C(Cl)(Cl)Cl)cc1Cl", "activation": "-1.54% (inactive)"}, {"smiles": "Cc1ccc(N)cc1Cl", "activation": "1.23% (inactive)"}, {"smiles": "C=CC(=O)OC", "activation": "-1.85% (inactive)"}, {"smiles": "O=c1ccc(=O)[nH][nH]1", "Potency": "inactive"}, {"smiles": "O=[N+]([O-])c1cccc(CCl)c1", "activation": "-0.26% (inactive)"}, {"smiles": "Nc1ncc([N+](=O)[O-])s1", "activation": "-1.42% (inactive)"}, {"smiles": "CCCCC(=O)Cl", "activation": "0.0415% (inactive)"}, {"smiles": "Clc1ccc(Cl)c(Cl)c1", "Potency": "inactive"}, {"smiles": "CC(C)[N+](=O)[O-]", "activation": "-1.31% (inactive)"}, {"smiles": "Brc1ccc(Oc2ccc(Br)cc2Br)c(Br)c1", "activation": "2.1% (inactive)"}, {"smiles": "ClCC(Br)CBr", "note": "(stereo not given)", "activation": "-1.48% (inactive)"}, {"smiles": "O=[N+]([O-])c1ccccc1CCl", "activation": "0.333% (inactive)"}, {"smiles": "CC(C)Br", "activation": "-0.101% (inactive)"}, {"smiles": "C=COC(C)=O", "activation": "-0.111% (inactive)"}, {"smiles": "Cc1cc(-c2ccc(N)c(C)c2)ccc1N", "activation": "0.663% (inactive)"}, {"smiles": "Oc1cc(Cl)ccc1Cl", "Potency": "inactive"}, {"smiles": "Oc1cc(Cl)c(Cl)c(Cl)c1Cl", "activation": "-2.29% (inactive)"}, {"smiles": "O=[N+]([O-])c1ccccc1-c1ccccc1", "activation": "-1.28% (inactive)"}, {"smiles": "O=C(O)C(Cl)(Cl)Br", "activation": "-0.117% (inactive)"}, {"smiles": "Cl/C=C\\Cl", "activation": "-0.888% (inactive)"}]}]}
